# PubChem BioAssay AID819 (Columbia University Molecular Screening Center, 2007)
# About 280 (0.3%) of roughly 94,000 compounds were called active.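 Rule for the calls: active = activation above 40%, about the mean plus 3 SD, also judged a hit on visual image review; inconclusive = activation above 40% but not a hit on visual review; inactive = activation not above 40% and no visual hit.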 The entries come from a sample that favours actives as a whole.
# Assay: enhancers of NFkB p65 translocation in HUVEC – imaging, IL-1B stimulus, high-content imaging, primary screen (AID 819);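 note: percent activation is computed from the nuclear over cytoplasmic p65 intensity ratio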
# Conditions: HUVEC IL-1B NFkB p65 nuclear translocation imaging; at 2 µM; stronger effect = higher value
row,SMILES,activation
1,CC(C)NC(=O)NC(=O)COC(=O)c1ccc(NC(=O)CC#N)cc1,5.58% (inactive)
2,Cc1ccc(NC(=O)C(C)c2cccc(C(=O)c3ccccc3)c2)cc1 (configuration not stated),-0.9% (inactive)
3,CCCOn1c(-n2nc(C)cc2C)nc2ccccc2c1=O,121% (active)
4,CCOCCOCCC(C(=O)O)P(=O)(c1ccccc1)c1ccccc1 (configuration not stated),2.8% (inactive)
5,O=C(/C=C/c1ccccc1)N/C(=C/c1ccccc1)C(=O)Nc1ccccc1O,-5.06% (inactive)
6,O=C(Cc1ccc(S(=O)(=O)N2CCOCC2)s1)NCCC(c1ccccc1)c1ccccc1,7.66% (inactive)
7,COc1ccc(CCN2C(=O)C3CC=C(C)CC3C2=O)cc1OC (configuration not stated),4.82% (inactive)
8,COc1cc(NS(=O)(=O)c2ccc(N=Cc3c(C)[nH]n(-c4ccccc4)c3=O)cc2)nc(OC)n1,-2.69% (inactive)
9,CCOC(=O)C1=NNC2(c3ccc(Cl)cc3)C(=O)N(c3cc(C)cc(C)c3)C(=O)C12 (configuration not stated),-2.6% (inactive)
10,O=C1c2ccccc2C(=O)c2c1cccc2N1CCN(CCO)CC1,11.4% (inactive)
11,Cc1cccc(N(C(=O)Cc2cccs2)C(C(=O)NC2CCCC2)c2ccsc2)c1 (configuration not stated),-6.52% (inactive)
12,COC(=O)CNC(c1ccccc1Cl)c1cc(Br)ccc1NC(=O)CCN1CCOCC1 (configuration not stated),0.94% (inactive)
13,O=C(Nc1cc2ccccc2oc1=O)C1CCCCC1,-8.41% (inactive)
14,COc1ccccc1CSc1nc2ccccc2[nH]1,0.73% (inactive)
15,COC(=O)c1ccccc1OCC(=O)N1CCN(c2ccc(Cl)cc2)CC1,11.5% (inactive)
16,Cn1c2ccccc2n2c(=O)c(=O)n(CC(=O)c3ccc(F)cc3)nc12,47.4% (active)
17,Cc1nn(C)cc1/C=C1\CCC/C(=C\c2cn(C)nc2C)C1=O,-13.1% (inactive)
18,COc1cccc(/C=N/NC(=O)C(=O)N2CCCC2)c1,-4.21% (inactive)
19,CC(=O)c1ccc(Oc2cc(C)nc(-n3nc(C)cc3C)n2)cc1,-11.2% (inactive)
20,NC(=NC(=O)c1ccccc1)N1CCOCC1,3.72% (inactive)
21,Cc1cc(O)cc(O)c1C(=O)Cc1cnn(-c2ccccc2)c1,-0.94% (inactive)

row,SMILES,activation
1,CCOC(=O)C1=C(C)NC(C)=C(C(=O)OCC)C1c1ccccn1,1.56% (inactive)
2,O=C(COC(=O)c1ccccc1NC(=O)c1ccco1)Nc1ccc2c(c1)OC(F)(F)O2,0.88% (inactive)
3,CCOc1ccccc1/C=c1\sc2nc(-c3ccco3)nn2c1=O,53.9% (active)
4,CCOC1CS(=O)(=O)CC1OCC (configuration not stated),12.8% (inactive)
5,Cc1nnc(SCC(=O)NC(=O)NC2CCCC2)n1N,-1.65% (inactive)
6,O=C1c2ccccc2C(=O)c2c1cccc2N1CCN(Cc2ccccc2)CC1,-2.37% (inactive)
7,CON(C)S(=O)(=O)c1ccc2c(c1)NC(=O)C1CCCN21 (configuration not stated),6.63% (inactive)
8,Cc1cc(C)n(-c2cc(Oc3ccccc3)ncn2)n1,43.8% (active)
9,O=c1nc2s/c(=C\c3ccco3)c(=O)n2nc1Cc1ccccc1,10.3% (inactive)
10,CCOC(=O)c1c(C)oc2cc(Br)c(OCC(N)=O)cc12,-3.13% (inactive)
11,CC(=O)c1ccc2c(ccc3ccccc32)c1,8.21% (inactive)
12,OCCN(Cc1ccccc1)Cc1ccc(Cl)cc1,-4.34% (inactive)
13,Cc1sc(NC(=S)NC(=O)c2cccs2)nc1-c1ccc(CC(C)C)cc1,17.4% (inactive)
14,CC12c3ccccc3C(c3ccccc31)C1C(=O)N(Cc3cccnc3)C(=O)C12 (configuration not stated),-8.61% (inactive)
15,O=C(Nc1cccc(Cl)c1)Nc1nnc(-c2ccccc2)o1,-2.48% (inactive)
16,Cc1ccc2nc(-c3ccccc3)cc(C(=O)O)c2c1,1.92% (inactive)
17,COc1ccccc1NC(=O)[C@H](COCc1ccccc1)NC(=O)OC(C)(C)C,8.44% (inactive)
18,CCOC(=O)c1c(NC(=S)NC(=O)c2ccco2)sc2c1CCCC2,53.7% (active)
19,COc1cnc(SCc2ccc(Cl)c(Cl)c2)nc1Cl,20.1% (inactive)
20,Cc1cc(C)n(-c2c(F)c(F)c(COC(=O)c3ccccc3)c(F)c2F)n1,17.9% (inactive)
21,CCOC(=O)c1cnc(-c2ccccc2)nc1Oc1ccc(C)cc1,-7.86% (inactive)

row,SMILES,activation
1,O=C(CSCc1ccc([N+](=O)[O-])cc1)Nc1cccc(C(=O)Nc2ccccc2C(=O)O)c1,7.87% (inactive)
2,COc1ccccc1OCCNc1cc(N2CCOCC2)ccc1[N+](=O)[O-],7.12% (inactive)
3,CC(C)c1ccc(N2CCN(C(=O)c3ccccc3NC(=O)/C=C(\C(=O)O)c3ccccc3)CC2)cc1,24.1% (inactive)
4,c1ccc(-n2ncc3c(N4CCCC4)ncnc32)cc1,12.2% (inactive)
5,CCCCOC(=O)Nc1sc2nc(C)cc(C)c2c1-n1cccc1,-1.73% (inactive)
6,CC(=O)NS(=O)(=O)c1ccc(NC(=S)NC(=O)C(C)(C)C)cc1,4.05% (inactive)
7,Cc1cccc(C)c1NC1=NC(=S)N(c2ccc(N(C)C)cc2)C1(C)C,-11.7% (inactive)
8,CCOC(=O)C1=C(CN2CCc3ccccc32)NC(=O)NC1c1cc(C)ccc1C (configuration not stated),3.45% (inactive)
9,CCn1c(SCc2ccc(C)cc2)nnc1-c1nn(-c2ccccc2)ccc1=O,0.15% (inactive)
10,O=S(=O)(c1ccc(F)cc1)n1ccc(-c2cnc(-c3ccccc3)s2)n1,5.1% (inactive)
11,O=c1c2c(nc3nc[nH]n13)CCC2,17.9% (inactive)
12,Cc1cccc(C)c1-n1c(C)cc(/C=C2\C(=O)NN(c3ccccc3)C2=O)c1C,-7.75% (inactive)
13,CN1CC(c2ccccc2)C2(COc3ccccc3C2=O)C12C(=O)Nc1ccccc12 (configuration not stated),0.22% (inactive)
14,CCC(=O)Nc1ccc2nc(C)n(Cc3ccccc3Cl)c(=O)c2c1,-5.54% (inactive)
15,c1ccc(-c2csc(N3CCc4ccccc4C3)n2)cc1,-1.32% (inactive)
16,ONC(=Nc1ccc(Cl)cc1)c1ccccc1Cl,16.3% (inactive)
17,CCOc1ccc(C(CCc2ccccc2)NC(=O)c2ccc(OC)c(OC)c2)cc1OCC (configuration not stated),-8.44% (inactive)
18,O=C(CCn1c(SCC(=O)c2ccccc2)nc2ccccc2c1=O)NCc1ccc(F)cc1,2.29% (inactive)
19,CC(C)OC(=O)c1c(NC(=O)c2ccco2)sc2c1CCCC2,-2.72% (inactive)
20,CC1=C(C(N)=O)C(c2sccc2C)n2nnnc2N1 (configuration not stated),-11.1% (inactive)
